Source: PubChem BioAssay (National Center for Advancing Translational Sciences (NCATS))
HCMV inh: qHTS Assay for inhibitors of the human cytomegalovirus (HCMV) | HFF cells, HCMV-luciferase reporter, 72 h; hits give low values | actives 4.5% (n = 410,000) | activity change, negative = inhibition, % at 57.5 µM; in the data active = activity change below about -60%; inconclusive = no clear call, values can overlap the other calls; inactive = above about -39%
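Steps: HFFs plated, 16 h 37C; compounds added; HCMV-luciferase added to MOI 1 PFU/cell; 72 h 37C; OneGlo reagent, 5 min room temperature; luminescence read, normalized to controls.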
HCV inhibitor: qHTS Assay for Inhibitors of Hepatitis C Virus (HCV); Huh7.5.1 HCVcc-Cre infection, luciferase reporter, 44 h; Potency, µM (doses to about 41.8 µM), most hits filed as inhibitors; actives 3.4% (n = 340,000); AID 651820, 2012; active = well fitted inhibition curve with a large enough effect; inconclusive = small, poorly fitted or top-dose-only effect, or another doubt; inactive = no such curve, though single readings can be large or run the other way
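Infectious HCVcc-Cre (~0.5 moi) was added to cells just after compound, with cells seeded 4 h earlier at 1,000 per well. Luciferase activity after 44 h culture reported infection; substrate was incubated 15 min at room temperature before reading.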
Marburg entry inh: qHTS for inhibitors of binding or entry into cells for Marburg Virus; AID 540276, 2011; actives 1.8% (n = 300,000); Potency, µM (top dose mostly 37.8 µM), most hits filed as inhibitors; Marburg virus pseudotyped entry inhibition, cell reporter; calls by dose curve; tested in HEK293 cells
VACV mCherry inh: qHTS for Stage-Specific Inhibitors of Vaccinia Orthopoxvirus: mCherry Reporter Primary qHTS. AID 720579, 2013. Potency, µM (top dose mostly 36.5 µM), actives largely listed as inhibitors. Vaccinia virus mCherry reporter infection, fluorescence. actives 0.63% (n = 310,000); calls by dose curve; tested in A549 cells; note: nearly all actives have a fitted effect of over 35% in size
Vaccinia Venus: qHTS for Stage-Specific Inhibitors of Vaccinia Orthopoxvirus: Venus Reporter Primary qHTS. Potency, µM (titrated, usually from 36.5 µM), hits mostly inhibitors. actives 0.46% (n = 330,000). Vaccinia virus Venus reporter expression, fluorescence; calls by dose curve; tested in A549 cells; note: nearly all actives have a fitted effect of over 30% in size
LASV entry inh: qHTS for Inhibitors of binding or entry into cells for Lassa Virus; Lassa virus pseudotype entry inhibition, cell reporter; Potency, µM (titrated, usually from 37.9 µM), most hits filed as inhibitors; actives 1.2% (n = 300,000); AID 540256, 2011; calls by dose curve; tested in HEK293 cells; note: nearly all actives have a fitted effect of over 50% in size
Hits are given with their value; - = inactive; ? = inconclusive; . = no result shown; [ ] = dose if it differs, or a comment. The list is not random: actives were taken first. Their share in the collection is about 7.8%.

SMILES	HCMV inh	HCV inhibitor	Marburg entry inh	VACV mCherry inh	Vaccinia Venus	LASV entry inh
COc1cc(OC)c2cc(C(=O)N/N=C/c3cccc(OC)c3O)[nH]c2c1	-104	8.9µM	4.5µM	11µM	-	?
CCCCn1c(=N)n(CCOc2ccc(C)cc2)c2ccccc21	-	-	?	14µM	?	?
COc1ccccc1C(=O)Nc1nnc(SCC(=O)NC2CCCC2)s1	.	?	11.2µM	-	-	?
CCn1nnc(-c2ccccc2NC(=O)c2cnccn2)n1	-	11µM	-	-[1.46 µM]	-	-
CN1CCN(c2nc3c(c(=O)n(C)c(=O)n3C)n2Cc2ccccc2)CC1	-	-	.	.	.	.
COc1ccc(-c2c3c(nc4sc5c(=O)[nH]c(C)nc5c24)CCC3)cc1	-88	-	?	.	-	-
COc1ccc(-c2cc(CNC(C)=O)on2)cc1	-	-	-	.	-	?
COc1cc(-c2cnc3ccccc3c2)cc2c1OCCN(C(=O)Cn1nccc1C)C2	.	.	.	-	-	.
Cc1ccc(OCCC(=O)NCCc2ccc(S(N)(=O)=O)cc2)cc1	-	-	-	-	-	-
Cc1ccc(NC(=O)C2CCN(S(=O)(=O)c3ccc4[nH]c(=O)ccc4c3)CC2)cc1C	-	.	.	-	-	-
C=CC[C@@H](CC(=O)N(CCO)Cc1ccccc1)C(=O)N[C@H](COC(=O)[C@@H](CC=C)CC(=O)OC(C)(C)C)Cc1ccccc1	-	?	.	-	-	.
COc1ccc(Cn2c(C(=O)O)c(CNCc3ccc(OC)cc3OC)c3ccc(C)cc32)cc1	?	.	.	?	?	-
COc1ccccc1N1CCN(Cc2nc(N)nc(Nc3ccc(C)c(Cl)c3)n2)CC1	-	11µM	-	?	?	?
c1ccc(-c2ccc(-c3nc(-c4ccccn4)no3)cc2)cc1	-95	?	?	-	-	?
CCN1CSC(=S)N(Cc2ccccc2)C1	?	11µM	?	-	-	-
O=C(c1cnn2c(C(F)(F)F)cc(-c3ccccc3)nc12)N1CCCCC1c1cccnc1 (stereo not given)	?	-	?	-	-	-
O=C(Cn1c(=O)oc2ccccc21)Nc1nc(-c2ccc(Br)cc2)cs1	-60.5	-	?	-	-	?
CC(=O)OC[C@H]1O[C@@H](n2ncc(=O)[nH]c2=O)[C@H](OC(C)=O)[C@@H]1OC(C)=O	.	-	?	-	-	0.73µM
Cc1ccccc1N1C(=O)C2C3C=CC(CC3)C2C1=O (stereo not given)	-	-	-	-	-	-
CC12CC(c3ccccc3O1)N(C(=O)c1ccco1)C(=S)N2c1ccccc1 (stereo not given)	-	-	16µM	.	.	?
COc1ccc(N2CCN(C(=O)CCCN3C(=O)c4cccc5cccc(c45)C3=O)CC2)cc1	-	?	?	.	.	?
CCOC(=O)[C@@]1([C@@H](NC(=O)OC)c2cccc(F)c2)CCCC1=O	.	.	-	.	.	.
COc1ccccc1-c1nc(C#N)c(N2CCc3ccccc3C2)o1	-	11.2µM	?	.	.	-
Cc1ccc2ccc3cc(C(=O)Nc4ccc(C)c(F)c4)nc3c2[nH]1	-76	.	.	-	-	?
CO[C@H](C1CCCCC1)[C@H](C)/C=C/CC(=O)OCCCc1ccccc1	.	.	-	.	.	.
SMILES	HCMV inh	HCV inhibitor	Marburg entry inh	VACV mCherry inh	Vaccinia Venus	LASV entry inh
CCc1ccc(C(=O)c2cn(CC(=O)Nc3ccc4c(c3)OCO4)c3ccc(CC)cc3c2=O)cc1	-88.2	.	-	-	-	-
COC(=O)C1=NNC(C(=O)c2ccco2)C1c1ccccc1 (stereo not given)	-	-	-	.	.	-
COc1ccccc1N1CCN(C(CNC(=O)c2ccc3c(c2)OCO3)c2cccnc2)CC1 (stereo not given)	-	11µM	-	-[1.46 µM]	?	-
Cc1nc2c(C(=O)NCCCN(CC(C)C)CC(C)C)cnn2c(C)c1Cc1c(F)cccc1Cl	?	.	.	-	-	-
Cc1nonc1OCCCNc1ccc([N+](=O)[O-])cc1Cl	-78	-	-	-	-	-
O=C(N/N=C/c1ccc2c(c1)OCO2)c1ccc2c(c1)OCCO2	-	-	?	?	-	?
CN1CCN(C(=O)c2ccc(-c3cccs3)s2)CC1	-	-	?	-	-	-
CCN1C(=O)[C@H]2[C@@H](c3ccc(C(F)(F)F)cc3)N[C@]3(CCCN(Cc4ccc(F)cc4)C3=O)[C@H]2C1=O	-	.	.	-	?	.
